Experimental data: paper PMC4336329 (PLoS ONE, 2015)
Among all 310,000 compounds or so, about 14,000 (4.5%) showed an effect of 50% or more. The effect is printed as a negative number. What follows is part of a selection rich in strong results, with near analogues and random picks from the rest.

Target: human ether-à-go-go-related gene (hERG) potassium channel (human, UniProt Q12809)
Assay: primary screen, population patch clamp on CHO cells stably expressing hERG; higher = less effect of the substance
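Further: peak tail current of the secondary pulse compared with the same well before compound.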

Sequence of human ether-à-go-go-related gene (hERG) potassium channel (Q12809 whole entry, looked up): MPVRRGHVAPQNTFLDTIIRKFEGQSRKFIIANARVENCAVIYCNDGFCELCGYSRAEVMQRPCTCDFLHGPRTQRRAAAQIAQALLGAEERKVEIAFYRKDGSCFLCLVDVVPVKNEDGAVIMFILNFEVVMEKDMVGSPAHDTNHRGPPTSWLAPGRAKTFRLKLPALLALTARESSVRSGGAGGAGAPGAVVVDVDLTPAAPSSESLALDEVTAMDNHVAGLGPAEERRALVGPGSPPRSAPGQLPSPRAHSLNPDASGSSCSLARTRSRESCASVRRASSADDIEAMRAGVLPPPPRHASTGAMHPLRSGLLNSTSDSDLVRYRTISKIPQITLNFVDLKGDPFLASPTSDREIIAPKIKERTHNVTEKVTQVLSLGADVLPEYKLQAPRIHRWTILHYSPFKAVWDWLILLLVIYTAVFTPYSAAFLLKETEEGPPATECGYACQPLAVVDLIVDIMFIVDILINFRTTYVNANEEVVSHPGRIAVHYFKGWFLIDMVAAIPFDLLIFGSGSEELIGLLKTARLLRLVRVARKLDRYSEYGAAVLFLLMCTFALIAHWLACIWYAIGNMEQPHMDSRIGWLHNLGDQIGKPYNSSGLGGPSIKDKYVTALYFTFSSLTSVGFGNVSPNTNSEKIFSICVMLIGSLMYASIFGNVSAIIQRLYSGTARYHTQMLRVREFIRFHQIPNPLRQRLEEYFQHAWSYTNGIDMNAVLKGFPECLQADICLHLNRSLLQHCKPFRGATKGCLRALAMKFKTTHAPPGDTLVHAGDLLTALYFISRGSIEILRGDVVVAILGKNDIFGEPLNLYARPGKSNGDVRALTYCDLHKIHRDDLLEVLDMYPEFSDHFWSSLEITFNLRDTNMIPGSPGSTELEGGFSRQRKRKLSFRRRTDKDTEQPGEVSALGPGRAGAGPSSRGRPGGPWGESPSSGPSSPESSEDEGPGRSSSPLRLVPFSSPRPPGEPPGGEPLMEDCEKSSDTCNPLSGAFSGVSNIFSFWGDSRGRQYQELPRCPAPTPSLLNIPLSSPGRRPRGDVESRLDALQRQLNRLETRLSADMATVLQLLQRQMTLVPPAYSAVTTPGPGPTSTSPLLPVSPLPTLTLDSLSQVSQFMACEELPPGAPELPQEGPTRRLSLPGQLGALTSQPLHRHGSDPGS

Structure (SMILES) | hERG current change (%, negative = inhibition) at 10uM
Cc1ccc(-n2c(=O)cc(N3CC(C)CC(C)C3)[nH]c2=O)cc1 (stereo not shown) | 23.7%
CCCCCC1CC(/C(C)=N/NC(N)=O)OC1=O (stereo not shown) | -7.05%
COCCOC(=O)C1=C(C)NC2=C(C(=O)CCC2)C1c1ccc2c(c1)OCO2 (stereo not shown) | -49.6%
CCCN(CCC)c1nc(-c2ccccn2)nc2ccccc12 | -74.4%
CCOC(=O)c1cc(C(=O)Nc2sc3c(c2C#N)CCCC3)nn1C | 12.4%
Nc1c(C(=O)NCCN2CCOCC2)c2nc3ccccc3nc2n1-c1ccccc1 | -52%
COc1ccccc1CNc1ncnc2c1cnn2-c1ccccc1 | -12.1%
Cc1ccc(-n2c(C)cc(/C=N/NC(=O)c3ccncc3)c2C)cc1C | 17.3%
Cc1ccc(Cn2nnc3c(=O)[nH]c(C4CCN(C(=O)c5cccs5)CC4)nc32)cc1 | -33%
Cc1cc(N2CCN(c3ccccc3)CC2)nc(-c2ccccc2)n1 | -30.9%
O=C(N/N=C/c1cccc(O)c1)c1ccc(COc2cccc3cccnc23)cc1 | 22.8%
O=C(NCCCCCCCCCNC(=O)C(F)(F)F)C(F)(F)F | -4.99%
CCOC(=O)c1c(CN2CCCCC2)n(C)c2cc(Br)c(OC)cc12 | -31.7%
COC(CNC(=O)c1ccc2c(c1)ncn2-c1cc(C)cc(C)c1)OC | -22.5%
NC(=O)C1CCN(Cc2cccc(OCc3ccccc3)c2)CC1.O=C(O)C(=O)O | -12%
Cc1cc(OCCCn2ccnc2)cc(C(C)C)c1 | -14.4%
C=CCNc1nc(C(=O)OCC)nc2ccccc12 | 11.1%
O=C(NCc1ccccc1Cl)C1CCCN(c2ncnc3c2nc2n3CCCCC2)C1 (stereo not shown) | -60.8%
COc1ccccc1/C=C1\C(=O)Nc2ccccc21 | 2.99%
O=C(Nc1nccs1)c1ccc(F)c(S(=O)(=O)N2CCOCC2)c1 | -18.8%

Structure (SMILES) | hERG current change (%, negative = inhibition) at 10uM
CC(C)CCN1CCN(CCCc2ccccc2)CC1CCO (stereo not shown) | -46.6%
COc1nnc(-c2ccc(C)c(S(N)(=O)=O)c2)c2ccccc12 | 4.8%
COc1ccccc1N1CCN(C(=O)CCc2nnc3ccc(N4CCC(C)CC4)nn23)CC1 | -33.5%
CCOc1ccccc1NS(=O)(=O)c1cc2c3c(c1)C(C)C(=O)N3CCC2 (stereo not shown) | 5.26%
COc1ccc(NCc2ccc([N+](=O)[O-])s2)cc1 | -13.6%
Cc1ccccc1C(=O)NNc1ccc([N+](=O)[O-])cc1 | -17.3%
COc1ccc(-n2c(C)cc(C(=O)CSc3nnc(-c4ccoc4C)n3C)c2C)cc1 | -31.1%
CCCC(=O)N1CCN(c2nnc(-c3ccccc3)c3ccccc23)CC1 | -45.4%
Br.CCN1C2=NCCCN2c2cc(C)c(C)cc21 | -23.2%
Cc1cc(Br)ccc1NC(=O)CN(C)C(=O)CCSc1ccc(F)cc1 | 0.468%
Cc1cc(C)n(-c2ccc(C(F)(F)F)cc2[N+](=O)[O-])n1 | 1.78%
Cc1ccc(NC(=O)c2ccc(NC(=O)C3CCCCC3C(=O)O)cc2)cc1 (stereo not shown) | 14.4%
Br.CCCCCCn1c2c(c(=N)c3c1CCC3)CCC2 | -76.5%
C=COCCn1c(-c2nonc2N)nc2ccccc21 | -3.07%
O=C(NC(=S)NC1CCSC1=O)c1cccs1 (stereo not shown) | 15.9%
Cc1ccc2[nH]c3c(c2c1)SC(C)(C)CC3=O | 3.75%
COc1ccc(OCC(O)CNCc2ccco2)cc1 (stereo not shown) | 1.32%
COc1ccc(S(=O)(=O)N2CCC(C(=O)NCC3CCCO3)CC2)cc1C (stereo not shown) | 9.95%
N=c1c2c(ncn1CCCO)Oc1cc(O)ccc1C2c1ccccc1 (stereo not shown) | -33.7%
Cc1cccc(C(=O)NCC2CCN(C(=O)c3cccc(C)c3)CC2)c1 | -51.2%

Structure (SMILES) | hERG current change (%, negative = inhibition) at 10uM
COc1ccc(NC(=S)NC2CC3CCC(C2)N3Cc2ccco2)cc1 (stereo not shown) | -30.1%
C=CCc1ccc(OCC(O)CN2CCc3ccccc3C2)c(OC)c1.Cl (stereo not shown) | -68.8%
CC(OC(=O)/C=C/c1ccc2ccccc2n1)C(=O)Nc1ccc(S(N)(=O)=O)cc1 (stereo not shown) | 19.1%
CN1CCC(OC(=O)Cc2ccc(Cl)cc2)CC1.Cl | -11%
Cn1c(SCc2nc(-c3ccc(Cl)cc3)no2)nnc1-c1ccccc1 | -22.5%
O=C(CN1C(=O)CC(c2ccco2)Sc2ccccc21)Nc1ccccc1F (stereo not shown) | -39.3%
CC1CCCN(CC(O)COC(c2ccccc2)c2ccccc2)C1 (stereo not shown) | -65%
COc1ccccc1C(c1nnnn1Cc1ccccc1)N1CCN(C2CCCC2)CC1.Cl (stereo not shown) | -35.5%
Cc1ccc2c(c1)cc(CN(Cc1ccco1)C(=O)N1CCOCC1)c1nnnn12 | -14.7%
O=C(CNC(=S)N(Cc1ccccc1F)C1CCCCC1)NCCN1CCOCC1 | 43.3%
COc1cccc2c1OCC(CN1CCN(Cc3ccccc3F)C(CCO)C1)=C2 (stereo not shown) | -19.3%
O=C1C2CSCN2C(=O)CN1CCCN1CCN(C(c2ccccc2)c2ccccc2)CC1 (stereo not shown) | -53.6%
CC(=O)NC(Cc1c[nH]c2ccccc12)C(=O)NCc1ccco1 (stereo not shown) | 12.5%
COc1ccc(C(=O)C2CCN(C(=O)Nc3ccc(C)cc3)CC2)cc1 | -9.82%
CCC(=O)NC(NC(=S)Nc1ccccc1Br)C(Cl)(Cl)Cl (stereo not shown) | 18.2%
O=C(C1=C[C@@H](C2CC2)C[C@@H](OCCCCO)O1)N1CCN(Cc2ccc3c(c2)OCO3)CC1 | -11.1%
COc1cc(OC)cc(-c2nnc(SCc3ccc(C(=O)O)cc3)o2)c1 | -71.6%
CN(C)C/C=C(/c1ccc(Br)cc1)c1cccnc1.Cl | -71.5%
